Data published in PubChem BioAssay AID1902 (Broad Institute, 2009).
About 2,900 (91%) of roughly 3,200 compounds were called active.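 The calls were made as follows: active = EC50 no more than a set limit of log units above the highest dose; inactive = the rest.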 So high a share suggests a set chosen from earlier hits. The list shows a part of the results. Entries with a potency or affinity are not part of this list.

Experiment: SKKanGAS survival reduction under kanamycin, dose response, streptokinase promoter inhibitor project, SKKanGAS strain, luminescence, dose confirmation (AID 1902);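 also: lower survival reflects blocked streptokinase promoter driving kanamycin resistance gene; 0% = DMSO median and -100% = tetracycline positive control median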
Details: S. pyogenes SKKanGAS, BacTiterGlo, 6 h; at 15 µM (top of the series)
With `N#C/C(=C\c1ccc(/C=C(/C#N)c2nn(CCO)c(N)c2C#N)cc1)c1nn(CCO)c(N)c1C#N` the activity change, negative = inhibition was -60.6% (active).
